From publication PMC7862700, “An all-to-all approach to the identification of sequence-specific readers for epigenetic DNA modifications on cytosine” come the findings set out here.

Experiment in all cases: DAPPL (digital affinity profiling via proximity ligation, sequencing); 10 mM Tris-HCl pH 7.5, 50 mM NaCl, 1 mM DTT, 4% glycerol, room temperature, 30 min; GST-TFs on glutathione beads, 16-mer random dsDNA library, 0.1% formaldehyde crosslink after washing; high values mean tight binding
Holding throughout (conditions): protein: recombinant; tags: N-terminal GST; dsDNA, one strand shown

One experiment addresses T1, FLI1 (Homo sapiens, UniProt Q01543 1-452).
T1 sequence: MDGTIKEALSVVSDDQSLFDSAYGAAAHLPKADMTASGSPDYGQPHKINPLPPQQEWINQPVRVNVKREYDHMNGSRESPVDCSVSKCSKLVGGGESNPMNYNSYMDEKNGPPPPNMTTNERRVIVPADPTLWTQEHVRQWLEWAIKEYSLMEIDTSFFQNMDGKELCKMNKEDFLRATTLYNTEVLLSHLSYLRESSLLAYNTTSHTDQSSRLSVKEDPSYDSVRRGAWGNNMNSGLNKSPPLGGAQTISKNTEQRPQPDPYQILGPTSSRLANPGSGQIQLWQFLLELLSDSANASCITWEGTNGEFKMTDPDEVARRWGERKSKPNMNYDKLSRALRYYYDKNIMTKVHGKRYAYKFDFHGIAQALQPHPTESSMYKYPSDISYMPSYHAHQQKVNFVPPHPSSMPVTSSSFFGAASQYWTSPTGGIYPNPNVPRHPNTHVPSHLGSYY
The method in brief:
(§1)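 Human transcription factors carrying a GST fusion were produced in yeast, bound to glutathione beads, tagged with DNA barcodes and pooled together with a tag-only sample. Each pool was held with 200 nmole of a random double-stranded 16-mer DNA library in Tris/NaCl/DTT/glycerol buffer for 30 min at room temperature, then washed, crosslinked in 0.1% formaldehyde, proximity-ligated with BsaI/T4 ligase (1 h, 37 °C), PCR-amplified and sequenced on an Illumina NextSeq500. Binding signal is the read frequency of each hexamer for a given factor divided by its frequency in the tag-only sample.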

A further experiment concerns the target T2, ELK1 (Homo sapiens, UniProt P19419 1-428).
T2 sequence: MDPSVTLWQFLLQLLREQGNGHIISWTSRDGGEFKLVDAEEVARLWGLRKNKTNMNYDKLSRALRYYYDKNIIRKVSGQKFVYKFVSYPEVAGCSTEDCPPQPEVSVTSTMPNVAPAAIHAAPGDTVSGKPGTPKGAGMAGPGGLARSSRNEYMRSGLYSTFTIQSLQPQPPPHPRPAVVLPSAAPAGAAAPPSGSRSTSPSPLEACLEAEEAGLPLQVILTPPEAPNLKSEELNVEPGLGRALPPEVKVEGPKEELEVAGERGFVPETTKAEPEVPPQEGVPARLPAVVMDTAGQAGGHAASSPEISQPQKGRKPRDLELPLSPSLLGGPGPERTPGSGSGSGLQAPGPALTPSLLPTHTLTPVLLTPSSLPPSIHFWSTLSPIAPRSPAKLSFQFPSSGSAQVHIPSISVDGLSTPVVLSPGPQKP
The method in brief: as §1

Another experiment addresses T3, GABPA (Homo sapiens, UniProt Q06546 1-454).
T3 sequence: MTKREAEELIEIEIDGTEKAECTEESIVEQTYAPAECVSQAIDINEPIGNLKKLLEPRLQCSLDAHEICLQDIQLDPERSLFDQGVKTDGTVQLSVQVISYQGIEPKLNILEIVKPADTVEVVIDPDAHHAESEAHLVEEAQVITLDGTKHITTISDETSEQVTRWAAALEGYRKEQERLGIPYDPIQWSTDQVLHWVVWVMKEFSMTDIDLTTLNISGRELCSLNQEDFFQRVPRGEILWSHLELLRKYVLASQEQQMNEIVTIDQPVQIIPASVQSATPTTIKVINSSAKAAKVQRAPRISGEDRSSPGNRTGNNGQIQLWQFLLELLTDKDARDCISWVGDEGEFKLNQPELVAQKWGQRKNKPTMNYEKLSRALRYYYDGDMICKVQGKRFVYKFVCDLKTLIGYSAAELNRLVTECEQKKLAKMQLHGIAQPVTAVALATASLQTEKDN
In short, it runs like this:
as §1

A further experiment concerns the target T4, ERG (Homo sapiens, UniProt P11308 1-479).
T4 sequence: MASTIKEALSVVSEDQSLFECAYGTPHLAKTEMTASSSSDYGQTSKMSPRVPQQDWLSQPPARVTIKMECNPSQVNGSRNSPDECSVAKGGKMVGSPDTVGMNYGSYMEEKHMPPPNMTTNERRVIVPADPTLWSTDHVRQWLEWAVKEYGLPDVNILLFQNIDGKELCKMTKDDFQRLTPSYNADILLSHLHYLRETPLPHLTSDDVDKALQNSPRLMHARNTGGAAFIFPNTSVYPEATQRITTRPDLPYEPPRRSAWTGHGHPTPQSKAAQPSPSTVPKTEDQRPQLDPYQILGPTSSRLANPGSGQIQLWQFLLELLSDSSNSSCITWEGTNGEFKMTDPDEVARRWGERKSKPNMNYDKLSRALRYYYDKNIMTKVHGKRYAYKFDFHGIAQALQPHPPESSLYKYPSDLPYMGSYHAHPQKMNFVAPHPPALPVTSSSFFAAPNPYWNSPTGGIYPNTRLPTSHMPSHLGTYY
In short, it runs like this:
as §1

The next experiment deals with ELF1 (Homo sapiens, UniProt P32519 1-619). The method in brief:
as §1

For another experiment, the target named is T5, EHF (Homo sapiens, UniProt Q9NZC4 1-300).
T5 sequence: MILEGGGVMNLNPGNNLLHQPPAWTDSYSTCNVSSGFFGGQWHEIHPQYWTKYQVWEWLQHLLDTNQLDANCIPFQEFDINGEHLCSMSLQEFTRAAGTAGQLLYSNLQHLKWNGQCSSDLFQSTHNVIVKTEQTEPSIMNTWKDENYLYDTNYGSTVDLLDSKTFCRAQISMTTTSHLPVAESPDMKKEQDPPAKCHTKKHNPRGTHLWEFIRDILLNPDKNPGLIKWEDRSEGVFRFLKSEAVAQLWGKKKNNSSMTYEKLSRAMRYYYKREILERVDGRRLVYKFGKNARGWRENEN
The method in brief:
as §1

A further experiment has as its target SPI1 (Homo sapiens, UniProt P17947 1-270). The method in brief: as §1
The next experiment concerns the target SPIB (Homo sapiens, UniProt Q01892 1-262). The method in brief:
as §1

For another experiment, the target named is T6, ELK3 (Homo sapiens, UniProt P41970 1-407).
T6 sequence: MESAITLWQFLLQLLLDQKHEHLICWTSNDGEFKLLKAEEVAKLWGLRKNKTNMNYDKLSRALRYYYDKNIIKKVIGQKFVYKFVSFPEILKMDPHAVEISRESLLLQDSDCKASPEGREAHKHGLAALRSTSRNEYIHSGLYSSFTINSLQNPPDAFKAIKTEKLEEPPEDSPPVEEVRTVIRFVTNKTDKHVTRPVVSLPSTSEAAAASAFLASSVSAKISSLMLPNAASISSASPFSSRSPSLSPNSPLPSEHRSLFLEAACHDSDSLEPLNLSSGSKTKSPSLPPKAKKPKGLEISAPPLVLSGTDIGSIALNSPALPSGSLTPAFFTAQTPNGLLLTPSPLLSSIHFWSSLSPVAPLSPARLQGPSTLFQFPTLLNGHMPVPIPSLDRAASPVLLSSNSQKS
In short, it runs like this: as §1

SPIB, sequence (Q01892 whole entry): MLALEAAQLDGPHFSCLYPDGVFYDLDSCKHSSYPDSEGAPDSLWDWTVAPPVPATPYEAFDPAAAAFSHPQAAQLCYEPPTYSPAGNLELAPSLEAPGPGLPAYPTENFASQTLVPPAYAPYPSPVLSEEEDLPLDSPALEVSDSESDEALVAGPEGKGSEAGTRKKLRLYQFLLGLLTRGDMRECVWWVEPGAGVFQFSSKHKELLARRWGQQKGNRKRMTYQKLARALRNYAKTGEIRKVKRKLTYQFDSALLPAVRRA
ELF1, sequence (P32519 whole entry): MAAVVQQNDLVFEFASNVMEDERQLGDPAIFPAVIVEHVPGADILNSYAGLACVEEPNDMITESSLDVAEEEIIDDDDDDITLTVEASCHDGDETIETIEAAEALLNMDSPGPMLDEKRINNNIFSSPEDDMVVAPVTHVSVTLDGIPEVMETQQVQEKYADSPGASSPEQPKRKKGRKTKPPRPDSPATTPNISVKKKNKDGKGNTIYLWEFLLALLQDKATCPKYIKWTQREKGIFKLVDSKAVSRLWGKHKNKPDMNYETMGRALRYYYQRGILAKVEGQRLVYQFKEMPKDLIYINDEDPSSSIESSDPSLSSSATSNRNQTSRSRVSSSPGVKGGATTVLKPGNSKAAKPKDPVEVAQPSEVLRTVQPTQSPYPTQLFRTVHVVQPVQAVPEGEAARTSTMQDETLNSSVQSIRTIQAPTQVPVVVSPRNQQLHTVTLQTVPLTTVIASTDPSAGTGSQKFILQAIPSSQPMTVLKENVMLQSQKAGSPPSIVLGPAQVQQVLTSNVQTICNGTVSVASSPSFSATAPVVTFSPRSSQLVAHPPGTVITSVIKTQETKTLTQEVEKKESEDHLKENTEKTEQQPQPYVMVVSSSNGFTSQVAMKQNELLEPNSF

ATGCAA: the binding signal with FLI1 is 1.32 fold enrichment (6-mer frequency, TF over GST control); with ELK1, 1.26 fold enrichment (6-mer frequency, TF over GST control); with GABPA, 1.27 fold enrichment (6-mer frequency, TF over GST control); with ERG it was 1.29 fold enrichment (6-mer frequency, TF over GST control); with ELF1, 1.25 fold enrichment (6-mer frequency, TF over GST control); with EHF, 1.25 fold enrichment (6-mer frequency, TF over GST control). Moreover, the binding signal was 1.2 fold enrichment (6-mer frequency, TF over GST control) with SPI1; 1.26 fold enrichment (6-mer frequency, TF over GST control) with SPIB; 1.18 fold enrichment (6-mer frequency, TF over GST control) with ELK3.

With ATCCGC, the binding signal with FLI1 was 1.82 fold enrichment (6-mer frequency, TF over GST control); with ELK1, 1.86 fold enrichment (6-mer frequency, TF over GST control); with GABPA, 1.57 fold enrichment (6-mer frequency, TF over GST control); with ERG, 1.93 fold enrichment (6-mer frequency, TF over GST control); with ELF1, 1.76 fold enrichment (6-mer frequency, TF over GST control); in the experiment with EHF it was 1.82 fold enrichment (6-mer frequency, TF over GST control). The binding signal with SPI1 is 1.74 fold enrichment (6-mer frequency, TF over GST control); with SPIB, 1.82 fold enrichment (6-mer frequency, TF over GST control); in the experiment with ELK3, 2.04 fold enrichment (6-mer frequency, TF over GST control).

TTAAGC: the binding signal was 1.18 fold enrichment (6-mer frequency, TF over GST control) in the experiment with FLI1; 1.18 fold enrichment (6-mer frequency, TF over GST control) with ELK1; 1.24 fold enrichment (6-mer frequency, TF over GST control) in the experiment with GABPA; 1.15 fold enrichment (6-mer frequency, TF over GST control) with ERG; 1.18 fold enrichment (6-mer frequency, TF over GST control) with ELF1; 1.13 fold enrichment (6-mer frequency, TF over GST control) with EHF. Moreover, the binding signal was 1.1 fold enrichment (6-mer frequency, TF over GST control) with SPI1; 1.08 fold enrichment (6-mer frequency, TF over GST control) with SPIB; 1.18 fold enrichment (6-mer frequency, TF over GST control) with ELK3.

As to GCTAGC, the binding signal was 1.17 fold enrichment (6-mer frequency, TF over GST control) with FLI1; 1.23 fold enrichment (6-mer frequency, TF over GST control) with ELK1; 1.18 fold enrichment (6-mer frequency, TF over GST control) in the experiment with GABPA; 1.22 fold enrichment (6-mer frequency, TF over GST control) in the experiment with ERG; 1.18 fold enrichment (6-mer frequency, TF over GST control) with ELF1; 1.19 fold enrichment (6-mer frequency, TF over GST control) in the experiment with EHF. Also, the binding signal was 1.29 fold enrichment (6-mer frequency, TF over GST control) with SPI1; 1.17 fold enrichment (6-mer frequency, TF over GST control) with SPIB; 1.22 fold enrichment (6-mer frequency, TF over GST control) with ELK3.

Take CCGCTC: the binding signal was 1.53 fold enrichment (6-mer frequency, TF over GST control) in the experiment with FLI1; 1.52 fold enrichment (6-mer frequency, TF over GST control) in the experiment with ELK1; 1.39 fold enrichment (6-mer frequency, TF over GST control) in the experiment with GABPA; 1.47 fold enrichment (6-mer frequency, TF over GST control) with ERG; 1.58 fold enrichment (6-mer frequency, TF over GST control) with ELF1; 1.54 fold enrichment (6-mer frequency, TF over GST control) with EHF. The binding signal was 1.48 fold enrichment (6-mer frequency, TF over GST control) with SPI1; 1.59 fold enrichment (6-mer frequency, TF over GST control) with SPIB; 1.49 fold enrichment (6-mer frequency, TF over GST control) with ELK3.

Regarding AAACTC, the binding signal was 1.29 fold enrichment (6-mer frequency, TF over GST control) in the experiment with FLI1; 1.3 fold enrichment (6-mer frequency, TF over GST control) with ELK1; 1.15 fold enrichment (6-mer frequency, TF over GST control) in the experiment with GABPA; 1.17 fold enrichment (6-mer frequency, TF over GST control) with ERG; 1.25 fold enrichment (6-mer frequency, TF over GST control) in the experiment with ELF1; 1.24 fold enrichment (6-mer frequency, TF over GST control) with EHF. Besides, the binding signal was 1.13 fold enrichment (6-mer frequency, TF over GST control) with SPI1; 1.18 fold enrichment (6-mer frequency, TF over GST control) with SPIB; 1.16 fold enrichment (6-mer frequency, TF over GST control) with ELK3.

For the sequence ATTTGC, the binding signal was 1.3 fold enrichment (6-mer frequency, TF over GST control) in the experiment with FLI1; 1.36 fold enrichment (6-mer frequency, TF over GST control) with ELK1; 1.34 fold enrichment (6-mer frequency, TF over GST control) with GABPA; 1.32 fold enrichment (6-mer frequency, TF over GST control) in the experiment with ERG; 1.34 fold enrichment (6-mer frequency, TF over GST control) in the experiment with ELF1; 1.17 fold enrichment (6-mer frequency, TF over GST control) in the experiment with EHF. Further, the binding signal with SPI1 was 1.41 fold enrichment (6-mer frequency, TF over GST control); with SPIB it was 1.32 fold enrichment (6-mer frequency, TF over GST control); in the experiment with ELK3 it was 1.2 fold enrichment (6-mer frequency, TF over GST control).

For the sequence GGCCTT, the binding signal with FLI1 was 1.17 fold enrichment (6-mer frequency, TF over GST control); with ELK1 it was 1.18 fold enrichment (6-mer frequency, TF over GST control); with GABPA, 1.29 fold enrichment (6-mer frequency, TF over GST control); with ERG it was 1.16 fold enrichment (6-mer frequency, TF over GST control); with ELF1, 1.09 fold enrichment (6-mer frequency, TF over GST control); in the experiment with EHF it was 1.13 fold enrichment (6-mer frequency, TF over GST control). For the same sequence, the binding signal in the experiment with SPI1 is 1.18 fold enrichment (6-mer frequency, TF over GST control); with SPIB, 1.19 fold enrichment (6-mer frequency, TF over GST control); with ELK3 it was 1.17 fold enrichment (6-mer frequency, TF over GST control).
